Sampled rows, rich in hits. Any-hit rate of the full collection: about 7.5%.
NPC1 prom act: qHTS Assay for NPC1 Promoter Activators; Huh7 NPC1 promoter luciferase reporter, 24 h; Potency, µM (series often up to 9.22 µM), hits mostly activators; 320,000 tested, 2.4% active; AID 485313, 2010; further: nearly all actives have a fitted effect of over 60% in size
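Quantitative HTS used a cell-based reporter: Huh7 cells stably bearing the NPC1 promoter upstream of luciferase were treated with compounds for 24 h, and promoter activation was read as luminescence.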
Rab9 prom act: qHTS Assay for Rab9 Promoter Activators; Huh7 Rab9 promoter-luciferase reporter, luminescence, 24 h; Potency, µM (top dose mostly 9.22 µM), hits mostly activators; 320,000 tested, 2.8% active; AID 485297, 2010; further: nearly all actives have a fitted effect of over 60% in size
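Huh7 cells stably carrying Rab9 promoter–luciferase reporter, plated 1500 cells/well, compound added after 2 h and incubated 24 h at 37 °C; luciferase luminescence then read after 10 min with detection reagent.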
ELG1 genotoxic: qHTS screen for small molecules that induce genotoxicity in human embryonic kidney (HEK293T) cells expressing luciferase-tagged ELG1 | HEK293T ELG1-luciferase reporter, luminescence, 16 h | Potency, µM (titrated, usually from 46 µM), most hits filed as activators | 330,000 tested, 1.3% active | AID 504466, 2011; further: nearly all actives have a fitted effect of over 60% in size
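Luminescence read-out: rising ELG1-luciferase signal, reflecting elevated ELG1 protein under genetic stress, flags genotoxic compounds. Cells were treated for 16 hr at 37 °C before ONE-Glo detection.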
FLuc modulator: qHTS profiling assay for firefly luciferase inhibitor/activator using purifed enzyme and Km concentrations of substrates (counterscreen for miR-21 project); Luciferin 4-monooxygenase (Photinus pyralis), P08659; purified FLuc, Km substrates, luminescence inhibition; Potency, µM (highest dose often 57.5 µM), most hits filed as inhibitors; 360,000 tested, 6.9% active; AID 588342, 2011; further: nearly all actives have a fitted effect of over 55% in size
Target sequence (P08659 whole entry, looked up): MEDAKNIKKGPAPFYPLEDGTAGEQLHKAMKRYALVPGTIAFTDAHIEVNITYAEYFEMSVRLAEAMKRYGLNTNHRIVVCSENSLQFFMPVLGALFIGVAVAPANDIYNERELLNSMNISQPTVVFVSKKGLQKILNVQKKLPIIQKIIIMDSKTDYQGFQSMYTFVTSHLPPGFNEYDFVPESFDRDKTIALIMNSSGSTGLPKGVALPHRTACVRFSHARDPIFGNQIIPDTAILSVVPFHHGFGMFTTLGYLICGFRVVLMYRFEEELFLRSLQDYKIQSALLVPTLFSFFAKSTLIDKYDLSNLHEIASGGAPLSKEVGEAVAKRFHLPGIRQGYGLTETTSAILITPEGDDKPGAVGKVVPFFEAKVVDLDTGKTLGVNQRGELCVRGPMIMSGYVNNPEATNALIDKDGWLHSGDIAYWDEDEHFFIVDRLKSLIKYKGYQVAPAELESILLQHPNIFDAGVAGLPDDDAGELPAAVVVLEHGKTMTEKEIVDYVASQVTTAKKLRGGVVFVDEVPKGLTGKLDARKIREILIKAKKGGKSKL
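Biochemical qHTS of compounds, final roughly 60 µM downward over six points, against 10 nM purified firefly luciferase using Km concentrations of substrates (10 uM D-luciferin, 10 uM ATP) in Tris acetate pH 7.5 buffer; luminescence output.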
Luc counter: Counterscreen for Luciferase (Kinase-Glo TM) Inhibition | 200,000 tested, 0.28% active | Luciferin 4-monooxygenase (Photuris pensylvanica), Q27757 | AID 1379, 2008 | Kinase-Glo luciferase, ATP luminescence, 8 min | Potency, µM (series often up to 38.3 µM), hits mostly inhibitors; further: nearly all actives have a fitted effect of over 60% in size
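Compounds were added to a substrate mix at pH 7.2 (50 mM imidazole, 10 uM ATP, within the enzyme's linear range), followed by Kinase-Glo detection reagent; luminescence was measured after 8 minutes at ambient temperature.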
SMN2 splice enh: qHTS Assay for Enhancers of SMN2 Splice Variant Expression; Potency, µM (doses to about 46.1 µM), actives largely listed as activators; HEK293 SMN2-luciferase splicing reporter, luminescence, 30-36 h; AID 1458, 2008; 210,000 tested, 2.8% active; further: nearly all actives have a fitted effect of over 55% in size
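HEK293 cells carry an SMN2 minigene-luciferase reporter in which exon 7 inclusion puts luciferase in frame. Cells were seeded at 2000 cells/well, attached for 10-12 hours, then exposed to compounds for 30-36 hours at 37C before ONE-Glo luminescence.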
A number is an active result; n = inactive; u = inconclusive; x = no result shown; ! = repeats disagree; [ ] = remark or other dose. The call rests on the fitted dose curve; in most records, active means well fitted curve in the direction sought with a large enough effect; inconclusive means small, poorly fitted or top-dose-only effect, or another doubt; inactive means no such curve, though single readings can be large; an effect the other way counts as inactive or inconclusive.

SMILES	NPC1 prom act	Rab9 prom act	ELG1 genotoxic	FLuc modulator	Luc counter	SMN2 splice enh
COC(=O)[C@@]1(Cc2ccccc2)[C@H]2c3cc(C(=O)N4CCCC4)n(Cc4cccc5ccccc45)c3C[C@H]2CN1C(=O)c1ccccc1	x	x	x	x	n	n
COc1ccc(S(=O)(=O)N(Cc2ccco2)Cc2cc3ccccc3[nH]c2=O)cc1	n	n	n	n	x	x
COC(=O)Cc1ccc(NC(C)=O)cc1	n	n	n	n	x	x
O=C(c1ccc(-c2nnc(-c3ccccc3)o2)cc1)N1CCCCCC1	1.4µM	0.56µM	u	4.8µM	x	x
CC(C)c1ccc(C(=O)NNC(=O)C2C3CCC(C3)C2C(=O)O)cc1 (configuration not stated)	0.5µM	1.3µM	4.6µM	7.6µM	x	x
Cc1ccc(-c2cc(NC(=O)CSc3n[nH]c(N)n3)n(-c3ccccc3)n2)cc1	n	n	n	19µM	n	n
COC(=O)[C@@H]1CCCN1C(=O)CCc1nnc(CCC2CCCCC2)o1	n	u	u	19µM	n	u
C/C(=C1/C(=O)N(c2ccc([N+](=O)[O-])cc2)N=C1c1ccccc1)N(C)C	u	n	n	n	n	n
Cc1nc(-n2nc(C)c(CCC(C)C)c2C)sc1C(=O)Nc1ccc(Br)cc1	x	x	x	n	x	x
Cc1cc(C)c2c(N)c(C(=O)Nc3ccccc3C(F)(F)F)sc2n1	x	x	x	n	x	x
CC1CN/C(=C\C(=O)c2ccccc2)C(=O)N1 (configuration not stated)	2.82µM	3.98µM	u	12µM	n	10µM
CC(=O)Cc1nsc(NC(=O)c2cc(-c3ccccc3Cl)oc2C)n1	n	n	n	u	n	n
COc1ccc(F)cc1S(=O)(=O)NCC(c1ccco1)S(=O)(=O)c1cccs1 (configuration not stated)	x	x	x	n	x	x
O=C(NCCCN1CCOCC1)c1c(F)c(F)c(F)c(F)c1F	n	n	n	n	x	x
COc1ccc(OCc2cc(C(=O)N(C)C3CCOC3)no2)c(Cl)c1 (configuration not stated)	n	n	n	u	x	x
COC(=O)c1ccc(NC(=O)c2ccc(NS(=O)(=O)c3cccc4cccnc34)cc2)cc1	n	n[1.84 µM]	n	17µM	x	x
Cc1cc(NC(=O)CSc2ccccn2)cc(NC(=O)CSc2ccccn2)c1	n	n	n	n	x	x
COc1cc(C(=O)NNC(=O)c2ccc3c(c2)OCCO3)cc(OC)c1OC	x	x	n	x	x	x
CC(C)NC(=O)c1onc(CSc2ccc(Cl)cc2)c1C(=O)NC(C)C	n	n	n	n	x	x
COc1ccc2c(c1OC)C(=O)OC2Nc1nc(-c2cccc([N+](=O)[O-])c2)cs1 (configuration not stated)	n	n	n	n	x	x
Cc1ccc(-c2csc(NC(=O)CSc3nc4ccccc4o3)n2)cc1	n	n	u	x	n	14.1µM
O=c1oc(-c2ccccc2F)nc2scc(-c3ccccc3)c12	n	u	u	4.8µM	x	x
Cc1nn(C)cc1CNC(=O)C1(C)CC1(Cl)Cl (configuration not stated)	n	n	n	n	n	n
CCOc1ccc(C(=O)N/N=C/c2cccc3cccnc23)cc1	n	n	n	6.7µM	n	n
Clc1ccc2nc(-c3ccccc3)cn2c1	0.4µM	0.4µM	0.92µM	0.48µM	x	x
SMILES	NPC1 prom act	Rab9 prom act	ELG1 genotoxic	FLuc modulator	Luc counter	SMN2 splice enh
NS(=O)(=O)c1ccc2nc(NC(=O)c3ccc4ncsc4c3)sc2c1	n	n	n	2.4µM	x	x
Oc1ccc(COCc2ccccc2)c2cccnc12	n	n	8.2µM	19µM	n	n
Cc1cc(C(=O)Cn2cc([N+](=O)[O-])ccc2=O)c(C)n1CC1CCCO1 (configuration not stated)	n	n	n	n	x	x
CCCC(=O)N1CCN(c2nc3ccc(CC)cc3s2)CC1	u	u	n	13µM	x	x
COc1ccccc1C(=O)OCc1ccc2sc(C)nc2c1	n	n	n	17µM	n	n
O=C(NNc1ccccc1[N+](=O)[O-])Nc1ccccc1	n	n	n	n	n	n
N#Cc1cc([N+](=O)[O-])ccc1NC(=O)CSc1n[nH]c(=O)[nH]c1=O	x	x	n	x	x	x
CCN1C(=O)N(CC)C2C1N(CO)C(=O)N2CO (configuration not stated)	n	n	n	n	n	n
Cc1ccc2[nH]c(SCC(=O)N3CCOCC3)nc2c1C	u	3.5µM	u	15µM	n	6.3µM
COc1ccccc1NC(=O)c1ccc2c(c1)OCO2	2.5µM	4µM	10µM	15µM	x	x
COc1ccc(OCc2nnc(SCC(=O)Nc3cccc(C(C)=O)c3)o2)cc1	n	n	n	19µM	x	x
O=C(c1cc(-c2cccc(Br)c2)nc2ccccc12)N1CCCC1	n	n	n	15µM	x	x
Cc1ccc(CNC(=O)CCCCCNC(=O)N2CCn3c2nc2ccccc23)cc1	n	n	n	15.1µM	x	x
CCc1c(C(=O)NNC(=S)NC2CCCCC2)csc1C	n	n	n	n	n	1.6µM
CN(C(=O)c1cccnc1)c1nnc(-c2ccccn2)s1	u	u	u	19µM	n	x
CCOc1ccc(/C=N/NC(=O)c2csc(C)c2C)c(OCC)c1	n	n	n	n	n	n
CCCCN(C(=O)c1cc2c(s1)CCC2)c1c(N)n(CCC)c(=O)[nH]c1=O	n	n	n	n	x	x
COc1ccc(S(=O)(=O)N/N=C(/C)c2ccncc2)cc1	n	n	n	n	x	x
Cc1ccc(S(=O)(=O)CCC(=O)NC2CCCC2)cc1	n	n	n	n	x	x
COc1ccccc1-n1cnc2cc(NCc3ccco3)ccc21	n	n	u	19µM	n	n
O=C(Nc1ccc2oc(-c3ccccc3)nc2c1)C1CCCO1 (configuration not stated)	2.2µM	2.8µM	18µM	7.6µM	n	11µM
COc1ccc2nc(N3CCN(C(=O)C4COc5ccccc5O4)CC3)sc2c1 (configuration not stated)	2.8µM	2µM	n	6µM	x	x
Cc1ccc(-c2cc(C(=O)Nc3cccnc3)[nH]n2)c(O)c1C	u	4µM	9.2µM	3.4µM	x	x
O=C(Nc1cccnc1)c1cc(-c2cccs2)on1	n	u	n	1.7µM	n	n
O=C(O)CSc1nc2ccccc2nc1Cc1ccccc1F	n	n	n	n	x	x
Cc1ccccc1C(=O)N/N=C/c1ccccn1	3.2µM	4µM	26µM	8.5µM	n	11µM
CC(Oc1ccccc1)C(=O)Nc1cccc(-c2nc3ccccc3[nH]2)c1 (configuration not stated)	n	n	n	12µM	x	x
Cc1cccc(C(=O)Nc2cccc(C(=O)N3CCOCC3)c2)c1	n	n	n	u	n	n
COc1ccc(Cc2noc(CN3CCCC(OCc4ccccn4)C3)n2)cc1OC (configuration not stated)	n	n	n	n	x	x
O=C(NCCCO)c1ccc2[nH]c3ccccc3c2c1	n	n	n	24µM	n	n
